This is part of a sample that, as a whole, favours compounds with a hit. Of some 83,000 tested, about 20% had one in any assay.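 48-hour exposure, single concentration, 96-well plates; percent growth endpoint where 0 means no net growth. Active: below 10.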 A number with no mark means an inactive call. Active and inactive are the calls of the source.

Common to all, as to assay: NCI-60 one-dose screen, 48 h (100 = growth as untreated, 0 = no growth, -100 = all killed)
What all share (conditions): 10 µM

Assay [1] relates to OVCAR-8 ovarian.
Assay [2] concerns OVCAR-5 ovarian.
Assay [3] has as its system OVCAR-4 ovarian.
Assay [4] has as its system SK-OV-3 ovarian.
The subject of assay [5] is IGROV1 ovarian.
Assay [6] has as its system OVCAR-3 ovarian.
The subject of assay [7] is HS 578T breast.
For assay [8], the system named is NCI/ADR-RES ovarian.
The subject of assay [9] is T-47D breast.
The subject of assay [10] is BT-549 breast.
The test system of assay [11] is MDA-MB-435 melanoma.
Assay [12] deals with SW-620 colon.
Assay [13] relates to MCF7 breast.
Assay [14] relates to HCT-116 colon.
The subject of assay [15] is HCC-2998 colon.
The subject of assay [16] is KM12 colon.

Take `Cc1ccc(NC(=O)Nc2cccnc2)cc1NC(=O)Nc1cccnc1`: the growth in assay [1] was 73.8%; in assay [2] it was 110%; in assay [3] it was 77.7%; in [4], 101%; in assay [5], 68.5%; in [6], 93.2%. The growth in [7] is 95.7%; in [8], 87.6%; in assay [9], 58%; in assay [10], 98.1%; in assay [11], 73.9%; in [12] it was 108%. Also, the growth in assay [13] was 81%; in assay [14], 90.2%; in assay [15], 87.7%; in assay [16] it was 87.2%.

For the compound `Cc1ccc(NC(=O)Nc2c(Cl)cccc2Cl)cn1`, the growth in [1] is 111%; in assay [2], 119%; in assay [3], 135%; in assay [4] it was 116%; in [5], 85.9%; in assay [6], 106%. Further, the growth in [7] was 97.8%; in assay [8], 105%; in assay [9], 96.8%; in [10] it was 118%; in assay [11], 38.3%; in [12], 127%. Further, the growth was 91.8% in [13], 104% in assay [14], 104% in [15] and 105% in assay [16].

Turning to `CC(C)=CCc1ccc(O)c(=O)cc1C(C)C`, the growth in [1] was 12.4%; in assay [2], 52.4%; in [3], 31.2%; in assay [4], 18.5%; in assay [5], 1.88% (active); in [6], 43.4%. The growth is 72.7% in assay [7]; 1.61% (active) in assay [8]; 20.4% in assay [9]; -2.13% (active) in [10]; 30.7% in [11]; 34.1% in assay [12]. Besides, the growth in assay [13] was 21.5%; in assay [14] it was 17.3%; in assay [15], 7.5% (active); in assay [16], 26.4%.

On to `Nc1ncn([C@@H]2O[C@H](CO)[C@@H](O)[C@H]2O)c(=O)n1`, for which the growth in assay [1] was 22.4%; in assay [2], 56.8%; in assay [3], 34.1%; in [4], 17.4%; in [5], 18.5%; in [6], 22.7%. The growth in [7] was 23.7%; in assay [8], 29.1%; in assay [9], 26.6%; in assay [10] it was 16.3%; in assay [11], 16.6%; in assay [12] it was 35.6%. For the same compound, the growth was 23.5% in assay [13], -31.5% (active) in assay [14], 11.7% in [15] and 16.6% in assay [16].

With `CN1CCCNc2c(c(=O)c2=O)NCCCN(C)CCCNc2c(c(=O)c2=O)NCCCN(C)CCCNc2c(c(=O)c2=O)NCCCN(C)CCCNc2c(c(=O)c2=O)NCCCN(C)CCCNc2c(c(=O)c2=O)NCCCN(C)CCCNc2c(c(=O)c2=O)NCCCN(C)CCCNc2c(c(=O)c2=O)NCCC1`, the growth in [1] was 18.9%; in [2], 99.6%; in assay [3], 66.5%; in [4], 29.4%; in assay [5] it was 47.6%; in [6] it was 35.9%. In addition, the growth in assay [7] is 85%; in assay [8], 64.9%; in [9], 14.7%; in [10] it was 67.1%; in assay [11], 21.1%; in assay [12], 41%. Moreover, the growth is 74.1% in assay [13], 59.2% in [14], 70.6% in assay [15] and 34.9% in assay [16].

On to `O=C(c1cccs1)c1ccccc1Cc1ccccc1`, for which the growth is 99% in assay [1]; 124% in assay [2]; 96.9% in [3]; 101% in assay [4]; 99.2% in assay [5]; 110% in [6]. Further, the growth in assay [7] was 106%; in [8], 103%; in [9] it was 95%; in assay [10], 106%; in [11] it was 103%; in [12], 104%. Also, the growth in assay [13] is 102%; in assay [14] it was 113%; in assay [15], 114%; in assay [16] it was 104%.

On to `O=C(Nc1ccncc1)C(=O)c1cn(S(=O)(=O)c2ccc(F)cc2)c2ccccc12`, for which the growth in assay [1] was 30%; in [2] it was 72.4%; in assay [3], 66.9%; in assay [4], 91.2%; in [5], 26.8%; in assay [6] it was -21.9% (active). Also, the growth in assay [7] is 50.4%; in assay [8] it was 2.06% (active); in [9] it was 52.5%; in assay [10] it was 36.9%; in assay [11] it was -20.3% (active); in assay [12] it was 12%. For the same compound, the growth was 12.6% in assay [13], 11.6% in assay [14], 61.6% in [15] and 18.1% in assay [16].

Take `CCN(CC)CCOc1nc2cc(OC)c(OC)cc2c2c1-c1ccc(OC)cc1C2=O`: the growth in [1] is 52.9%; in [2], 111%; in [3], 61.5%; in [4], 77.3%; in [5], 60.4%; in [6], 80%. In addition, the growth in [7] was 89.6%; in [8], 64.4%; in assay [9], 107%; in [10], 81.3%; in assay [11], 86.2%; in [12] it was 45.4%. Further, the growth in assay [13] is 35%; in [14], 47.4%; in assay [15], 82.6%; in [16], 64.7%.

`CO/N=C(/C(=O)NC1C(=O)N2C(C(=O)O)=C(COC(N)=O)CSC12)c1ccco1` (centres undefined): the growth in [1] was 108%; in assay [2], 108%; in [3] it was 106%; in assay [4] it was 114%; in [5], 109%; in assay [6], 122%. The growth in assay [7] was 116%; in [8], 110%; in assay [9] it was 101%; in assay [10], 108%; in [11] it was 104%; in [12] it was 110%. The growth was 94.2% in assay [13], 104% in assay [14], 104% in assay [15] and 113% in assay [16].
